The whole screen tested about 69,000 compounds, of which about 8,600 (12%) showed an effect of 50% or more. The sample holds strong results, similar compounds and a random draw of the others, so the mix is not that of the screen.

In this experiment the test system is Plasmodium berghei. Kind of experiment: Screen against P. berghei liver stage (PbLuc), transformed with Luciferase, at 10uM. In kind it is functional, HepG2. The note with it: tested at 10 uM.
For `CC(C)N1CCCC(CNC(=O)CN(C)S(=O)(=O)c2ccccc2)C1` (stereo unspecified), the INHIBITION was determined as -3.21%.

Take `Cn1c(CCNc2nccnc2C#N)nc2ccc(F)cc21`: the INHIBITION is given as 67.3%.

For `Oc1nnc(-c2ccccc2)c2sc(N3CCCCC3)nc12`, the INHIBITION came out at 57%. As to `COCC1CC2(CCN(CC3CC3)CC2)CN1Cc1csc(C)n1` (stereo unspecified), the INHIBITION was 37.8%. As for `CCC(NC(=O)c1nn(C)cc1C(=O)O)c1ccc(C)cc1C` (stereo unspecified), the INHIBITION is recorded as 32.3%. Next, `Cc1ccc(OCC2CCCN(C(=O)CN3CCOCC3)C2)cc1` (stereo unspecified): 56.5%; `CN(CC(C)(CO)CO)C(=O)Nc1cc(F)cc(F)c1`: 18.9%; `CC(C)[C@@H]1CN(c2ncc(F)cn2)C[C@H]1NS(=O)(=O)N(C)C`: 41.7%. Next, `Cc1n[nH]cc1CNc1ccc2c(c1)N(C(=O)OC(C)(C)C)CCC2`: 31.8%; `Cc1ccc(OCCC(=O)N2CCC(c3nncn3C)CC2)c(C)c1`: -17%; `Cc1cnc(N2CCCC3(CCN(Cc4csc(C)n4)C3=O)C2)nc1` (stereo unspecified): -49.8%.

As to `O=C1CC2(CCCC2)CN1CCOc1ccc(F)cc1`, the INHIBITION is on record as -144%. Next, `CC(=O)Nc1nc(CN2CCCC2c2cnn(C)c2)cs1` (stereo unspecified): 34.9%. Take `CCN1CCCC(O)(CN(C)Cc2ccccc2F)C1` (stereo unspecified): the INHIBITION was 8.46%. On to `CC(=O)N1Cc2ccccc2C[C@H]1C(=O)Nc1ccccn1`, for which the INHIBITION was found to be 28.7%.

`O=C(N[C@@H]1CCC[C@@H](N2CCOCC2)[C@@H]1O)c1ncccn1`: the INHIBITION amounted to 36.4%. Turning to `Cc1cnc(N2CC[C@@H]3OC(COCC(=O)N(C)C)CC[C@@H]32)nc1` (stereo partly specified), the INHIBITION was determined as 14.1%.

Consider `Cc1cnc(-c2nc(C3CCCN(Cc4cccs4)C3)no2)cn1` (stereo unspecified), for which the INHIBITION is on record as 14.975%. Next, `Cc1nc(-c2cc(Cl)c3c(c2)CC(CN)O3)c[nH]1` (stereo unspecified): 24.4%; `O=C(N1CCCC1)N1CC[C@H]2[C@H]1CCN2c1ncccn1`: 19.8%.

For `O=C(O)c1sccc1Oc1ccc(NC(=O)C2CC2)cc1`, the INHIBITION came to 22.6%. For `Cc1cc(C)nc(N2CCC(C(=O)Nc3ccc(C(C)C)cc3)CC2)n1` the value was 20.2%; for `O=C(NCCC1CN(C2CCCC2)CCO1)c1cc(=O)[nH]c(=O)[nH]1` (stereo unspecified), 51.5%. For `COCCN(C)C[C@@H]1CCC[C@@H]2CN(Cc3ccc(OC)nc3)C[C@@H]21`, the INHIBITION was 20.1%. Take `Cn1ncc2c1CCCC2NCc1cccc(F)c1` (stereo unspecified): the INHIBITION was 4.71%. With `Cc1nc(C)n(C2CCCN(C(=O)c3csc(C(C)C)n3)C2)n1` (stereo unspecified), the INHIBITION was 40.3%.

For `O=C(NC1CC1)[C@H]1COC[C@H]2CN(c3ncc(F)cn3)C[C@H]21`, the INHIBITION is 58.5%. On to `COCCC(C)NC(=O)N1CCC(n2ccc(C(F)(F)F)n2)CC1` (stereo unspecified), for which the INHIBITION was 15.7%. For the molecule `COCCO[C@@H]1CCN(Cc2csc(C)n2)[C@H]1Cc1ccccc1`, the INHIBITION is recorded as 18.1%.

With `CCCN1CCC(NC(=O)Nc2ccc(OC)c(OC)c2)CC1`, the INHIBITION is -4.46%. For `O=C(CNC(Cn1cccn1)c1ccccc1)Nc1cnccn1` (stereo unspecified) the value was -12.4%; for `CN(C)S(=O)(=O)N1CCCC(c2nccnc2-c2cccc(Cl)c2)C1` (stereo unspecified), 5.37%.

For `CN(C)C(=O)N1CCN(CCCc2ccccc2)[C@H]2CS(=O)(=O)C[C@H]21`, the INHIBITION is -11.5%.

Consider `CN(C)C(=O)CN1C[C@H]2CCN(c3ncccn3)CC[C@H]2S1(=O)=O`, for which the INHIBITION is reported as -85.3%. Take `CC(C)(C)c1coc([C@@H]2COCCN2Cc2c[nH]cn2)n1`: the INHIBITION is 62.8%. Turning to `CCOCCC(=O)N1CCCC(CO)(CC2CC2)C1` (stereo unspecified), the INHIBITION is 33%.

Take `COCC(=O)N1CCN(C)C(=O)C(Cc2ccccc2-c2cccs2)C1` (stereo unspecified): the INHIBITION was -20.6%. In the case of `Cc1ccc(CC(=O)N2CCCC(c3cc(C(N)=O)[nH]n3)C2)cn1` (stereo unspecified), the INHIBITION is listed as 39.35%.

Take `CN(C)C(=O)C1CCc2nnc(CNC(=O)c3ccc(Cl)cc3Cl)n21` (stereo unspecified): the INHIBITION is on record as 27.5%.

Regarding `Cc1noc(C(C)N2CCN(CCC(=O)N3CCCCC3)CC2)n1` (stereo unspecified), the INHIBITION was determined as 17.4%.

Take `O=C(CN1CCCC(c2ccn[nH]2)C1)Nc1nncs1` (stereo unspecified): the INHIBITION was determined as 56.3%.

For the molecule `Cc1ccc(CN2CCn3cc(CN4CCN(C)CC4)nc3C2)cc1`, the INHIBITION came to 72.9%. For `CCC[C@H]1CN(Cc2cc(C)no2)C[C@@H]1NC(=O)C1(COC)CCC1` the value was 59.3%; for `CN(C)c1cccc(CNCc2ccc(N3CCOCC3)cc2)c1`, 34.1%; for `CNC(=O)CN1CCCC12CCN(C(=O)c1ccsc1)CC2`, -0.937%.

As for `CCn1nc2c(cc1=O)CN(CCCN1CCCC1=O)CC2`, the INHIBITION is reported as 16.8%. For `CCC(C)(C)N(C)CCOc1cccc(S(C)(=O)=O)c1` the value was 23.2%. As for `Cc1ncsc1C(=O)N(Cc1ccccc1)C1CC1`, the INHIBITION is reported as 33.45%. Next, `Clc1cnccc1NCc1cccc(COC2CCOCC2)c1`: 79.7%; `CCc1ccc(CNC[C@H]2C[C@@H](CO)N(C)[C@H]2c2ccccc2F)o1`: -3.96%; `N#Cc1cn[nH]c1NCc1cc(Cl)cc(Cl)c1O`: 62.2%.

These data come from ChEMBL document CHEMBL4513216, “Probing the Open Global Health Chemical Diversity Library for Multistage-Active Starting Points for Next-Generation Antimalarials” (ACS Infect Dis, 2020).
